Assay results published in PubChem BioAssay (NCI).
Where “and” joins values, the source holds several entries; their conditions need not be identical. Equal values may be shown once. The panel holds about 83,000 compounds, 20% with a hit somewhere; the sample as a whole holds those more often.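 How to read the values: 0–100, growth inhibition (40 = 60% inhibited); 0, no net growth; -100 to 0, cell death (-40 = 40% of starting cells died; -100 = all dead).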 Unmarked numbers belong to inactive results. Calls of active or inactive are those of the source.

Tested on: T-47D breast
Experiment: NCI-60 one-dose screen, 48 h (100 = growth as untreated, 0 = no growth, -100 = all killed)
Conditions: 10 µM
Experimental: Growth inhibition of the T-47D human tumor cell line is measured as a screen for anti-cancer activity. Cells are grown in 96 well plates and exposed to the test compound for 48 hours. Compounds are tested at a single concentration, which is 10^-5 M for most compounds. The reported endpoint is percent growth (GI% or GIPRCNT), where numbers from 0 - 100% represent growth inhibition, and numbers from -100% - 0 represent cell death. For example, a value of 40 represents 60% growth inhibition. A value of 0 means no net growth occurred over the course of the experiment. A value of -40 indicates 40% of cells at the beginning of the experiment died by the end of the experiment. A value of -100 means all cells are dead at the end of the experiment.
NCI-60 Human Tumor Cell Lines Screen was performed using the standard one-dose NCI protocol, which is described in more detail at https://dtp.cancer.gov/discovery_development/nci-60/default.htm.
Compounds with GIPRCNT values below 10 were considered active. Activity score was based on GIPRCNT using the following formula: […]
Score is 0 for GIPRCNT values of 100 or above, 50 for GIPRCNT values of 0, and 100 for GIPRCNT values of -100.

Question: O=C(O)CCCc1ccc(N(CCCl)CCCl)cc1 was tested. Which growth did it give?
Answer: 87.2% and 74.8%

Same assay, conditions: 10 µM unless noted

Question: O=S(=O)(F)c1cccc(Cl)c1C[P+](c1ccccc1)(c1ccccc1)c1ccccc1 was tested. Which growth did it give?
Answer: 91.9%

Question: With O=[N+]([O-])c1c(Cl)cc(Cl)c([N+](=O)[O-])c1Cl as the molecule, how does the growth read?
Answer: 22.2%

Question: With O=C1C=C(N2CC2)c2ccccc2C1=O as the molecule, how does the growth read?
Answer: 75.5%

Question: For COc1ccc2c(c1)c(-c1nc(-c3cn(C)c4ncccc34)cs1)cn2CCCCN1CCOCC1, which growth is on record?
Answer: 64.5%

Question: With CNC(=O)Oc1ccc(Cl)cc1SSc1cc(Cl)ccc1OC(=O)NC as the molecule, how does the growth read?
Answer: 57.2%

Question: Which growth does the source give for CN1CCN(c2ccc(Cl)cc2)CC1 here?
Answer: 90%

Question: With Cc1cc[c-]cc1.Fc1c[c-]c(-c2ccccn2)c(F)c1.N#CCC[PH+](CCC#N)c1ccccc1.[Pt+2] as the molecule, how does the growth read?
Answer: 29.1%

Question: How did the growth turn out when CNC(=O)O/N=C(\SC)C(=O)N(C)C was run?
Answer: 97.1%

Question: With CC/C(Cc1ccccc1)=C(\c1ccc(OCCN2CCCC2)cc1)c1ccc(OC(=O)NCc2ccccc2)cc1 as the molecule, how does the growth read?
Answer: 21.2%

Question: For CCCC[C@H]1C(=O)O[C@H](C)[C@H](NC(=O)c2cccc(NC=O)c2O)C(=O)O[C@@H](C)[C@@H]1OC(=O)CC(C)C, which growth is on record?
Answer: 27.9%

Question: How did the growth turn out when Clc1ccc(COC(Cn2ccnc2)c2ccc(Cl)cc2Cl)c(Cl)c1 (stereo not given) was run?
Answer: 46.4% and 36.5%

Question: For COc1cc(-c2ccc(N)c(OC)c2)ccc1N, which growth is on record?
Answer: 96.4%

Question: Which growth does the source give for C[C@@H]1C/C=C\C(=O)O[C@H](/C=C/C#C/C=C/C(C)(C)[C@@H](O)c2cccc(O)c2Br)[C@@H](C)/C=C/[C@H](C)C[C@H](OC(N)=O)C1 here?
Answer: 12.6%

Question: Which growth does the source give for CN(C)c1ccc(C=C2C(=O)NC(=O)NC2=O)cc1 here?
Answer: 76.1%

Question: With CC[C@H](CC[C@@H](C)[C@H]1CC[C@H]2[C@@H]3CC[C@H]4C[C@]5(CC[C@]4(C)[C@H]3CC[C@]12C)OO[C@](C)(C(F)(F)F)O5)C(C)C as the molecule, how does the growth read?
Answer: 87.9%

Question: For COc1ccc2c(c1)c(-c1nc(-c3c[nH]c4ncccc34)cs1)cn2CCCCN1CCOCC1, which growth is on record?
Answer: 48%

Question: COC[C@H]1OC(=O)c2coc3c2[C@@]1(C)C1=C(C3=O)[C@@H]2CCC(=O)[C@@]2(C)C[C@H]1OC(C)=O was tested. Which growth did it give?
Answer: -2.63% (active)

Question: Which growth does the source give for Oc1cc(N2CC2)c(O)cc1N1CC1 here?
Answer: 19.2%

Question: With C=CC1CN2CCC1CC2C(O)c1ccnc2ccccc12 (stereo not given) as the molecule, how does the growth read?
Answer: 135%

Question: With Cc1cc[c-]cc1.Fc1c[c-]c(-c2ccccn2)c(F)c1.[Pt+2].c1ccc([PH+](c2ccccc2)c2ccccn2)cc1 as the molecule, how does the growth read?
Answer: 23.5%

Question: For S=P(SP(=S)(c1ccccc1)c1ccccc1)(c1ccccc1)c1ccccc1, which growth is on record?
Answer: 103%

Question: O=C(CBr)OCCOC(=O)CBr was tested. Which growth did it give?
Answer: 79.5%

Question: With CC[C@H](C)[C@H](NC(=O)c1ncccn1)C(=O)N(C)[C@H](C[C@@H](OC(C)=O)c1nc(C(=O)N[C@@H](Cc2ccccc2)C[C@H](C)C(=O)OC)cs1)C(C)C as the molecule, how does the growth read?
Answer: 52.6%

Question: CC1(C)CN=C(NN=C(/C=C/c2ccc(C(F)(F)F)cc2)/C=C/c2ccc(C(F)(F)F)cc2)NC1 was tested. Which growth did it give?
Answer: -86.1% (active)

Question: How did the growth turn out when Nc1ccc(P(=O)(O)O)cc1 was run?
Answer: 101%

Question: Which growth does the source give for COC1C(O)CC(OC2CC(Oc3cc4cc5c(c(O)c4c(O)c3C)C(=O)[C@@H](OC3CC(OC4CC(OC6CC(C)(O)C(OC(C)=O)C(C)O6)C(O)C(C)O4)C(O)C(C)O3)[C@H]([C@H](OC)C(=O)[C@@H](O)[C@@H](C)O)C5)OC(C)C2OC(C)=O)OC1C (stereo not given in full) here?
Answer: -7.93% (active)

Question: Which growth does the source give for CCCCn1c(=O)c(C(=O)NCc2ccccc2Cl)c(O)c2ccccc21 here?
Answer: 85.6%

Question: With COc1c(O)cc2c(c1OC)-c1ccc(SC)c(=O)cc1C(NC(C)=O)CC2 (stereo not given) as the molecule, how does the growth read?
Answer: 81.9%

Question: Which growth does the source give for N[C@@H](CCC(=O)CCl)C(=O)O here?
Answer: 93% [20 µM]

Question: With NC1CN2CCC1CC2 (stereo not given) as the molecule, how does the growth read?
Answer: 91%

Question: With Cc1ccc(NC2=N[C@]34CC(=O)CC[C@]3(C)[C@H]3CC[C@]5(C)C(=O)CC[C@H]5[C@@H]3C[C@@H]4S2)c(C)c1 as the molecule, how does the growth read?
Answer: 41.8%

Question: C=CC[PH+](c1ccccc1)c1ccccc1.C=CC[PH+](c1ccccc1)c1ccccc1.[Pt+2].[S-]c1nc2ccccc2[nH]1.[S-]c1nc2ccccc2[nH]1 was tested. Which growth did it give?
Answer: -6.06% (active)

Question: Which growth does the source give for N#CCC(=O)c1ccccc1 here?
Answer: 99.4%

Question: Which growth does the source give for C[C@]12CC[C@H]3[C@@H](CC=C4c5nc(N)sc5CC[C@@]43C)[C@@H]1CC[C@@H]2O here?
Answer: 92.2%

Question: For CO[C@@H]([CH2][Hg][O]C(=O)c1ccccc1)[C@@H]([CH2][Hg][O]C(=O)c1ccccc1)OC, which growth is on record?
Answer: 87.7%

Question: Which growth does the source give for CCC1(CCSC#N)C(=O)NC(=O)NC1=O here?
Answer: 78.4%

Question: With Oc1ccccc1C=NCCN=Cc1ccccc1O as the molecule, how does the growth read?
Answer: 103%

Question: With CCOP(=O)(OCC)C(=O)N(CC)CC as the molecule, how does the growth read?
Answer: 96.3%

Same assay, conditions: 75 µM

Question: With O=C(O)CCCc1ccc(N(CCCl)CCCl)cc1 as the molecule, how does the growth read?
Answer: 27.3%
